From PubChem BioAssay (NCI)
The panel holds about 79,000 compounds, 15% with a hit somewhere; the sample as a whole holds those more often. Active and inactive are the calls of the source. Rule as the data show it: active = growth inhibition above about 70%; inactive = the rest. Where a SMILES comes first, the peptide text is derived from it. Bridges are numbered along the chain shown (N, C = ends). The star is where a group is joined. Cbz = O=C(OCc1ccccc1)*; OBn = c1ccc(CO*)cc1

assay: NCI Yeast Anticancer Drug Screen. Data for the rad50 strain (AID 155);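 also: 0% = growth of vehicle-only cultures of the same strain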; conditions: S. cerevisiae rad50 strain growth inhibition; at 50.0 µM; active compounds read high
Method in brief: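 Yeast carrying a defined DNA repair defect were exposed to test compounds, and growth was compared with vehicle-treated controls to give percent inhibition.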

| Compound | growth inhibition |
| --- | --- |
| CSC(=Nc1nnc(-c2ccc([N+](=O)[O-])cc2)s1)SC | 8.35% (inactive) |
| BrCCCOc1ccccc1Br | 14.6% (inactive) |
| Clc1cccc(NNc2cccc(Cl)c2)c1 | -11.5% (inactive) |
| CCCCCCCCCCCCCCCC(=O)OCC(=O)O | 14.7% (inactive) |
| O=C1CSC(=O)N1 | -24.3% (inactive) |
| CC(C)OC(=O)Nc1ccc(F)c(F)c1 | 24.9% (inactive) |
| CC(C)CN1CC(C)C(=O)NC1=O (stereo not given) | 1.4% (inactive) |
| COc1ccc2cc(C(=O)CCC(=O)O)ccc2c1 | 2.7% (inactive) |
| CC(C)C1NC(C(=O)O)C(C)(C)S1 (stereo not given) | 1.75% (inactive) |
| CCCc1c(Cl)nc(Cl)nc1Cl | -8.75% (inactive) |
| O=C1C(N=Nc2ccccc2)Sc2nc3ccccc3n21 (stereo not given) | -16.1% (inactive) |
| CCOC(=O)CC(=O)CC | 8.5% (inactive) |
| CCOC(=O)c1c2ccc(/C=C/c3ccccn3)ccc-2c(C(=O)OCC)c1N | 15.2% (inactive) |
| CC(=O)NCC1(c2ccccc2)CCN(Cc2ccccc2)CC1 | -6.8% (inactive) |
| O=C(Nc1ccccc1Cl)c1ccccc1O | 10.1% (inactive) |
| BrCCCCCCCCCBr | 9.75% (inactive) |
| COc1ccc(Nc2nc(NNC(=O)Cc3ccccc3)nc(NNC(=O)c3ccncc3)n2)cc1 | 8.5% (inactive) |
| CCN(CC)Cc1cc(C)c(O)c(N=Nc2cc(OC)c(N=Nc3ccc([N+](=O)[O-])cc3)cc2OC)c1C | 16% (inactive) |
| CCNC(=S)NC1CCCCC1 | -8.35% (inactive) |
| CC(=O)CC(=O)NCc1ccc2c(c1)OCO2 | -17.4% (inactive) |

| Compound | growth inhibition |
| --- | --- |
| COC(=O)C1CCC(=O)NCCCCC(NC(=O)C(CC(=O)OCc2ccccc2)NC(=O)OCc2ccccc2)C(=O)N1 (stereo not drawn) (Cbz-Asp(OBn)-Lys-Glu-OMe; lactam 2-3; configuration not given here) | -2% (inactive) |
| O=C(O)C(c1ccccc1)C(F)(F)F (stereo not given) | -1.45% (inactive) |
| COc1cc(/C=C/C(=O)N[C@@H]2C(=O)N3[C@@H]2SC(C)(C)[C@@H]3C(=O)O)cc(OC)c1OC | -5.6% (inactive) |
| CC1=NN(c2nc(N)nc(CSc3cc(Cl)c(C)cc3S(N)(=O)=O)n2)C(C)(C)C1 | -15.5% (inactive) |
| O=C(Oc1ccc(Cl)cc1)c1ccccc1 | 25.3% (inactive) |
| COC(=O)C1=CCOc2c1c(C(=O)OC)nn2C | -4.8% (inactive) |
| C/C=C/C(=O)NN | 13.3% (inactive) |
| C=C(NC(C)=O)C(=O)O | -4.65% (inactive) |
| O=C1c2ccccc2C(=O)c2c1nnn2-c1ccccc1 | 41.7% (inactive) |
| CC1=C(c2ccccc2)CON(c2ccccc2)C1 | -9.3% (inactive) |
| CC(C)(C)N=Cc1ccccc1[O-].CC(C)(C)N=Cc1ccccc1[O-].[Co+2] | 4% (inactive) |
| Cc1c(C)c(O)c(C)c(C)c1O | -8.8% (inactive) |
| NC(N)=NS(=O)(=O)c1ccc(NC(=O)c2cccc3c(N)c4ccccc4nc23)cc1 | 5.35% (inactive) |
| O=C(NO)/C(CC(=O)c1ccc(O)cc1)=N\O | -8.9% (inactive) |
| C/C(=N\N(C)/C=N/S(C)(=O)=O)c1ccccc1 | 7.85% (inactive) |
| O=C(O)C#Cc1ccccc1 | 25.7% (inactive) |
| O=C(NCc1ccccc1)NCc1ccccc1 | -25.5% (inactive) |
| CN1CCCCC1CCN1CCCCC1 (stereo not given) | -38.9% (inactive) |
| O=c1cnc(=O)[nH][nH]1 | -12.4% (inactive) |
| COc1ccc(-n2nnnc2C2(Nc3ccccc3)CCN(Cc3ccccc3)CC2)cc1 | -22.4% (inactive) |

assay: NCI Yeast Anticancer Drug Screen. Data for the mec2-1 strain (AID 157); conditions: S. cerevisiae mec2-1 strain, at 50.0 µM, active compounds read high
Method in brief: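 Cells of the genetically defined mec2-1 yeast strain are incubated with test compound. Inhibition of growth is calculated against vehicle-treated controls.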

| Compound | growth inhibition |
| --- | --- |
| CSC(=Nc1nnc(-c2ccc([N+](=O)[O-])cc2)s1)SC | 1.2% (inactive) |
| BrCCCOc1ccccc1Br | -11.2% (inactive) |
| Clc1cccc(NNc2cccc(Cl)c2)c1 | -16.8% (inactive) |
| CCCCCCCCCCCCCCCC(=O)OCC(=O)O | -16.4% (inactive) |
| O=C1CSC(=O)N1 | -14.4% (inactive) |
| CC(C)OC(=O)Nc1ccc(F)c(F)c1 | -16.8% (inactive) |
| CC(C)CN1CC(C)C(=O)NC1=O (stereo not given) | -3.4% (inactive) |
| COc1ccc2cc(C(=O)CCC(=O)O)ccc2c1 | -35% (inactive) |
| CC(C)C1NC(C(=O)O)C(C)(C)S1 (stereo not given) | 6.6% (inactive) |
| CCCc1c(Cl)nc(Cl)nc1Cl | 26.8% (inactive) |
| O=C1C(N=Nc2ccccc2)Sc2nc3ccccc3n21 (stereo not given) | -3.2% (inactive) |
| CCOC(=O)CC(=O)CC | -16.6% (inactive) |
| CCOC(=O)c1c2ccc(/C=C/c3ccccn3)ccc-2c(C(=O)OCC)c1N | -4.75% (inactive) |
| CC(=O)NCC1(c2ccccc2)CCN(Cc2ccccc2)CC1 | -17.3% (inactive) |
| O=C(Nc1ccccc1Cl)c1ccccc1O | -8.7% (inactive) |
| BrCCCCCCCCCBr | -3.35% (inactive) |
| COc1ccc(Nc2nc(NNC(=O)Cc3ccccc3)nc(NNC(=O)c3ccncc3)n2)cc1 | 20.1% (inactive) |
| CCN(CC)Cc1cc(C)c(O)c(N=Nc2cc(OC)c(N=Nc3ccc([N+](=O)[O-])cc3)cc2OC)c1C | 12.4% (inactive) |
| CCNC(=S)NC1CCCCC1 | 5.15% (inactive) |
| CC(=O)CC(=O)NCc1ccc2c(c1)OCO2 | -9.2% (inactive) |

| Compound | growth inhibition |
| --- | --- |
| COC(=O)C1CCC(=O)NCCCCC(NC(=O)C(CC(=O)OCc2ccccc2)NC(=O)OCc2ccccc2)C(=O)N1 (stereo not drawn) (Cbz-Asp(OBn)-Lys-Glu-OMe; lactam 2-3; configuration not given here) | 3.95% (inactive) |
| O=C(O)C(c1ccccc1)C(F)(F)F (stereo not given) | 11.1% (inactive) |
| COc1cc(/C=C/C(=O)N[C@@H]2C(=O)N3[C@@H]2SC(C)(C)[C@@H]3C(=O)O)cc(OC)c1OC | -18.4% (inactive) |
| CC1=NN(c2nc(N)nc(CSc3cc(Cl)c(C)cc3S(N)(=O)=O)n2)C(C)(C)C1 | -8.7% (inactive) |
| O=C(Oc1ccc(Cl)cc1)c1ccccc1 | -2.1% (inactive) |
| COC(=O)C1=CCOc2c1c(C(=O)OC)nn2C | -8.15% (inactive) |
| C/C=C/C(=O)NN | 7.85% (inactive) |
| C=C(NC(C)=O)C(=O)O | -7.4% (inactive) |
| O=C1c2ccccc2C(=O)c2c1nnn2-c1ccccc1 | 5.95% (inactive) |
| CC1=C(c2ccccc2)CON(c2ccccc2)C1 | -15.1% (inactive) |
| CC(C)(C)N=Cc1ccccc1[O-].CC(C)(C)N=Cc1ccccc1[O-].[Co+2] | 7.9% (inactive) |
| Cc1c(C)c(O)c(C)c(C)c1O | -17.1% (inactive) |
| NC(N)=NS(=O)(=O)c1ccc(NC(=O)c2cccc3c(N)c4ccccc4nc23)cc1 | 5.95% (inactive) |
| O=C(NO)/C(CC(=O)c1ccc(O)cc1)=N\O | -10.4% (inactive) |
| C/C(=N\N(C)/C=N/S(C)(=O)=O)c1ccccc1 | 9.5% (inactive) |
| O=C(O)C#Cc1ccccc1 | -27.9% (inactive) |
| O=C(NCc1ccccc1)NCc1ccccc1 | -0.65% (inactive) |
| CN1CCCCC1CCN1CCCCC1 (stereo not given) | -10.2% (inactive) |
| O=c1cnc(=O)[nH][nH]1 | -17.2% (inactive) |
| COc1ccc(-n2nnnc2C2(Nc3ccccc3)CCN(Cc3ccccc3)CC2)cc1 | -8.4% (inactive) |
